TRHR agonist – activates the human TRH receptor; hit rate 0.18% among 360,000; P34981; TRHR cells, calcium flux fluo-8, FDSS agonist mode; activation, % at 2 µM; also: 0% is about no effect
Target sequence (P34981 whole entry, looked up): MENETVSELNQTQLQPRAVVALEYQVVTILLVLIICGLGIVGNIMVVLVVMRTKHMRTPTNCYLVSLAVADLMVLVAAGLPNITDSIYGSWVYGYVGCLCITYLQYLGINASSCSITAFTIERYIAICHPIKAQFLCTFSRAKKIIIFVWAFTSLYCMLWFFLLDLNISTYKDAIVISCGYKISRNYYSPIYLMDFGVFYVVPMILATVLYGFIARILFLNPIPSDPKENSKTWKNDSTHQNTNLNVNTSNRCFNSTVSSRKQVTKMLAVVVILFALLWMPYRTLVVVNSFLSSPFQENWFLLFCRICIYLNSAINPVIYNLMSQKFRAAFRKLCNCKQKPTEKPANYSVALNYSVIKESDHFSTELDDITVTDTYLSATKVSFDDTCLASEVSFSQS
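In this calcium-flux screen, cells bearing human TRHR are dye-loaded with fluo-8, baselined for 10 cycles, then exposed to library compounds; positive kinetic calcium responses during the agonist phase mark hits, with TRH as control.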
D1 antag – antagonists of human D1 dopamine receptor; P21728; HEK293 TREx D1 cells, calcium flux, dopamine EC80; stronger effect = lower value; hit rate 3.2% among 360,000; activity change, negative = inhibition, % at 10 µM; in the data active = activity change below about -30%; also: % is scaled to controls: 0 for no effect and ±100 for the full control effect
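After overnight tetracycline induction at 30 C, force-coupled D1 HEK293 cells took up a no-wash calcium dye at room temperature. Compounds were added and monitored 180 s, and the response to EC80 dopamine was then recorded.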
D1 PAM – human D1 dopamine receptor positive modulation; P21728; HEK293 TREx D1 cells, calcium flux, dopamine EC20 potentiation; potentiation, % at 10 µM; hit rate 0.036% among 360,000; AID 504651; in the data active = potentiation above about 30%; also: 0% is about no effect
TRHR PAM – TRH receptor (human) allosteric enhancement; TRHR cells, fluo-8 calcium fluorescence, EC20 TRH enhancement; enhancement, % at 2 µM; P34981; hit rate 0.66% among 360,000; in the data active = enhancement above about 30%; also: 0% is about no effect
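TRHR-expressing cells loaded with fluo-8 calcium dye were read kinetically (ex 480/em 530) during compound addition, then stimulated with an EC20 of TRH (10 nM final). Enhancement of the Gq-mediated intracellular calcium response was scored.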
D1 ag – activates the human D1 dopamine receptor; P21728; HEK293 T-REx D1 cells, calcium flux, agonist mode; activation, % at 2 µM; hit rate 1% among 360,000; AID 504660; also: 0% is about no effect
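Inducible HEK293 T-REx D1 cells, force-coupled to calcium signalling, were plated at 4000 cells/well with tetracycline and held overnight at 30 C. After no-wash calcium dye loading, compound-evoked calcium rise over 180 s flagged agonists.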
* = called active by the depositor; . = not tested or not shown. Only some compounds are listed: those with a hit (about 4.7% of all), similar ones and a draw of the others. Rule as the data show it, unless noted: active = activation above about 30%; inactive = the rest.

SMILES | TRHR agonist | D1 antag | D1 PAM | TRHR PAM | D1 ag
O=C(NCc1ccccc1)c1cccc(COc2ccc(Cl)cc2)c1 | 0 | 0 | -8 | 0 | 38*
CCCc1cc(=O)oc2cc(OCC(=O)NCCc3c[nH]c4ccccc34)ccc12 | 0 | -22 | -6 | -14 | 0
COc1cc(OC)c(NC(=O)C(NS(=O)(=O)c2cccc3nsnc23)c2ccccc2)cc1Cl (stereo not given) | -2 | -1 | 0 | 9 | -1
COc1ccc(CCNC(=O)C(=O)NCC2OCCCN2S(=O)(=O)c2cc(C)ccc2C)cc1 (stereo not given) | 0 | -44* | 3 | -1 | 1
CC(C)(C)C(=O)/C=c1\[nH]c(=O)/c(=C\c2ccc(C#N)cc2)s1 | 1 | -47* | -11 | 4 | 4
COc1ccc(OC)c(NC(=O)Cn2nc3c(cc2=O)CCCC3)c1 | 2 | 0 | 1 | 11 | -1
CCOc1ccc(-c2cc3c(=O)n(Cc4nc(-c5ccc(OC(C)C)cc5)oc4C)ccn3n2)cc1Cl | -1 | -36* | 0 | -4 | 2
Cc1ccc(CCNC(=O)c2c[nH]c3ccc(S(=O)(=O)Nc4cccc(C(F)(F)F)c4)cc3c2=O)cc1 | 1 | 5 | 1 | -5 | 4
Cc1oc2cc(Br)c(O)c(Br)c2c1-c1ccccc1 | 0 | 5 | -4 | 0 | 22
COc1ccc(-c2nnc(SCC(=O)NC3CCCC3)nc2-c2ccc(OC)c(OC)c2)cc1OC | 0 | -7 | 2 | 33* | 1
CCOCC(O)CNc1ccccc1 (stereo not given) | 0 | 9 | 3 | 3 | 0
COC(=O)c1sc2cccc(F)c2c1S(=O)(=O)Nc1cc(OC)cc(OC)c1 | 2 | 25 | -5 | 3 | 22
CCCc1ccc(C(=O)NC(=O)c2ccccc2O)cc1 | 3 | -64* | -5 | 7 | 21
COc1ccc(OC)c(S(=O)(=O)N(C)CC(=O)Nc2ccccc2OC)c1 | 0 | -82* | -9 | 4 | 2
O=S(=O)(c1ccc(F)c(F)c1F)N1CCN(C(=S)NCc2ccccc2)CC1 | 2 | -18 | 4 | -5 | 12
CC1CN(c2ccc(NS(=O)(=O)c3ccccc3)cc2C(=O)O)CC(C)O1 (stereo not given) | 0 | -2 | 0 | 3 | 3
CCC(C)C(NC(=O)c1ccccc1)C(=O)Nc1ccc(S(=O)(=O)Nc2cc(C)nc(C)n2)cc1 (stereo not given) | 1 | -59* | -1 | -1 | 0
Cc1ccc(NS(=O)(=O)c2ccc(C(=O)N3CC(C)CC(C)C3)cc2)cc1 (stereo not given) | 11 | -42* | 1 | -6 | 73*
COc1ccc(C(=O)NCCSC2CCCCC2)cc1 | 0 | -43* | -5 | 1 | 1
C=CCC(NCc1ccccc1)c1ccc(OC)cc1 (stereo not given) | 0 | -34* | 11 | 5 | 6
Cc1cccc2sc(N(CCN(C)C)C(=O)C3CCN(S(=O)(=O)c4cccs4)CC3)nc12 | 0 | 24 | -5 | 5 | 39*
COc1ccc(/C(O)=C2\C(=O)C(=O)N(Cc3ccco3)C2c2cc(OC)ccc2OC)cc1 (stereo not given) | 0 | -31* | 1 | -2 | 1
O=C(Nc1ccccc1)c1ccc(-c2ccccc2)s1 | 1 | -12 | -2 | 1 | 51*
Cc1ccc2c(c1)[C@@H]1CN(C)CC[C@@H]1N2S(=O)(=O)c1ccc([N+](=O)[O-])cc1 | 0 | -1 | -1 | 3 | 60*
CCN(CC)c1ccc2cc(-c3nnc(Nc4ccc(C)cc4)s3)c(=O)oc2c1 | 159* | -60* | -1 | -17 | 421*
SMILES | TRHR agonist | D1 antag | D1 PAM | TRHR PAM | D1 ag
O=[N+]([O-])c1ccc(N/N=C/c2c[nH]c3ccccc23)cc1 | 32* | -28 | -11 | -3 | 81*
COc1ccc(-n2nc(C(=O)N(C)c3cc(Cl)ccc3OC)c3c4ccccc4n(C)c3c2=O)cc1 | 0 | 10 | 1 | 5 | 0
O=C(CN1CCc2cc3c(cc2C1)OCCCO3)Nc1cccc(Br)c1 | 0 | 5 | 2 | 5 | 3
O=C(O)/C=C\C(=O)Nc1ccc(Oc2ccccc2)cc1 | 0 | -63* | -6 | 6 | 0
O=C(Nc1nc2ccccc2s1)c1ccccc1 | 1 | -3 | 3 | 2 | 1
CCOc1ccc(C(=O)C(CCC(CN(C)C)C(=O)c2ccc(OCC)cc2)CN(C)C)cc1 (stereo not given) | 0 | 13 | -10 | -1 | 36*
CCOC(=O)c1c(C)[nH]c(C)c1S(=O)(=O)N1CCCC(C(=O)Nc2ccccc2OCC)C1 (stereo not given) | 0 | 8 | -3 | -6 | 3
Cc1cc2c(s1)c1cnn(Cc3c(F)c(F)c(C(F)(F)F)c(F)c3F)c(=O)c1n2C | 0 | 7 | 1 | 1 | 1
CCCc1cc(=O)[nH]c(SCC(=O)Nc2cccc(S(=O)(=O)N3CCCCC3)c2)n1 | 0 | -3 | . | -9 | 6
O=[N+]([O-])c1cccc(C(O)C23CN4CN(CN(C4)C2)C3)c1 (stereo not given) | 0 | 2 | 7 | -2 | 2
CCOc1ccc(C2=Nn3c(nnc3-c3ccco3)SC2)cc1 | 0 | -31* | -4 | 1 | 1
CCCOc1ccc(-c2c(C(=O)N/N=C(\C)c3ccncc3)nnn2-c2nonc2N)cc1 | 3 | 2 | -1 | -2 | -1
CCN(c1cccc(C)c1)S(=O)(=O)c1ccc(N2CCCCS2(=O)=O)cc1 | 0 | -19 | -6 | 5 | 11
Cc1cc(C)c(OCC(=O)Nc2ccccc2N2CCOCC2)c(C)c1 | 7 | 4 | 2 | 3 | 44*
CC(C)(C)c1ccc(OCC(O)CN2CCN(C(=O)c3ccccc3)CC2)cc1 (stereo not given) | 0 | -3 | -4 | 2 | 5
COc1ccc(NC(=O)c2cc3ccccc3o2)cn1 | 0 | 3 | 1 | 41* | -1
COc1ccccc1NC(=O)CCNC(=O)Cn1ccc2ccccc2c1=O | 0 | -12 | -2 | 2 | 1
Cn1c(CCN2CCN(c3ccccc3)CC2)nc2cc(NC(=O)c3ccco3)ccc21 | 0 | -2 | 1 | 33* | 0
C=CCOC(=O)C1=C[C@@H](c2coc3ccccc3c2=O)C[C@@H](OCc2ccc(CO)cc2)O1 | 0 | -49* | -1 | 2 | -2
Cc1ccc(NC(=O)CSc2nc(N)cc(=O)[nH]2)cc1S(=O)(=O)N1CCOCC1 | 1 | 4 | 8 | -3 | 2
O=C(O)c1cc2ccccc2c(N=Nc2cccnc2)c1O | 0 | 4 | . | -2 | 3
O=S(=O)(NCCNS(=O)(=O)c1c(F)cccc1F)c1ccc2c(c1)OCCO2 | 0 | -24 | 0 | 2 | -2
C=CCOn1c(=O)c(-c2ccc(OCC)cc2)[n+]([O-])c2ccccc21 | 0 | -2 | 2 | 2 | 1
COc1ccc(C(NC(=O)c2ccc(F)cc2)c2ccccc2)cc1 (stereo not given) | -1 | -14 | -3 | 6 | 3
CCOC(=O)C1CCN(C(=O)CN2c3ccc(CC)cc3-c3ccccc3S2(=O)=O)CC1 | -3 | -33* | -1 | 8 | 6
CCc1cccc(NC(=O)Cn2c(C(=O)OC)cc3occc32)c1 | 0 | 29 | -3 | 36* | 0

From PubChem
